Potency data for 25 molecules are collected here from PubChem BioAssay (Tox21).

Values joined by “and” are separate entries in the source; they are usually repeats but may differ in a detail not shown here. Equal values may be shown once. Inconclusive results are not listed. Some structures have more than one record in an assay (separate samples or runs), and their calls can disagree. Active and inactive are the calls of the source. Calls follow the shape of the dose curve; as a rule, active = well fitted curve in the direction sought with a large enough effect in the repeat runs; inconclusive = weak or mixed curves; inactive = no such curve, though single readings can be large; an effect the other way counts as inactive or inconclusive.

The nature of test [1]: qHTS RealTime-Glo MT Cell Viability Assay in HEK293 cells - 0 hour (AID 1224880). Also: top concentration of the series differs between compounds; nearly all actives have a fitted effect of over 45% in size. An outline of the steps: (§1)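 HEK293 cells mixed with RealTime-Glo reagents (NanoLuc plus cell-permeant prosubstrate) at 600 cells/well, preincubated 5 h at 37 C/5% CO2, then given 23 nL compound in DMSO. Nonlytic luminescence from viable cells was read at 0, 8, 16, 24, 32 and 40 h.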
Background: In qHTS, concentration-response curves come from the screen itself.

The nature of test [2]: A CellTox Green Cytotoxicity Assay to monitor cytotoxicity in HEK293 cells - 32 hour (AID 1224881). Also: nearly all actives have a fitted effect of over 40% in size. Also: potency is read from the fitted curve at half-maximal effect. The procedure, abridged: (§2)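 HEK293 cells premixed with CellTox Green dye were seeded at 600 cells/well and left 5 h at 37 C/5% CO2 before pin transfer of 23 nL compound in DMSO. Fluorescence from dye bound to dead-cell DNA was read during 40 h treatment.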
Test [3] is described as follows: A CellTox Green Cytotoxicity Assay to monitor cytotoxicity in HepG2 cells - 0 hour (AID 1224882). Also: nearly all actives have a fitted effect of over 35% in size. An outline of the steps: (§3)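 HepG2 cells were seeded together with the CellTox Green dye at 600 cells/well, left 5 h at 37 C/5% CO2, then given compounds in DMSO. Fluorescence from dye bound to dead-cell DNA was read repeatedly over 40 h of treatment at 37 C.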
Test [4] can be described thus: A CellTox Green Cytotoxicity Assay to monitor cytotoxicity in HepG2 cells - 32 hour (AID 1224883). Also: nearly all actives have a fitted effect of over 50% in size. Also: potency is read from the fitted curve at half-maximal effect. The procedure, abridged: as §3
A short description of test [5]: A CellTox Green Cytotoxicity Assay to monitor cytotoxicity in HEK293 cells - 8 hour (AID 1224884). Also: nearly all actives have a fitted effect of over 35% in size. An outline of the steps:
as §2

A short description of test [6]: qHTS RealTime-Glo MT Cell Viability Assay in HepG2 cells - 16 hour (AID 1224885). Also: nearly all actives have a fitted effect of over 50% in size. Also: potency is read from the fitted curve at half-maximal effect. An outline of the steps:
(§4)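 HepG2 cells (600/well) were dispensed with RealTime-Glo reagents, incubated 5 h at 37 °C, then treated with compounds in DMSO for up to 40 h. Nonlytic NanoLuc luminescence reflecting viable cells was read at each stated time point.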

The nature of test [7]: qHTS RealTime-Glo MT Cell Viability Assay in HEK293 cells - 24 hour (AID 1224886). Also: nearly all actives have a fitted effect of over 50% in size. Also: potency is read from the fitted curve at half-maximal effect. An outline of the steps: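 HEK293 cells seeded with NanoLuc/prosubstrate reagent, rested 5 h at 37 C, then dosed and kept at 37 C up to 40 h. Nonlytic real-time luminescence from viable cells read at 0, 8, 16, 24, 32 and 40 h.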
Test [8] can be described thus: qHTS RealTime-Glo MT Cell Viability Assay in HEK293 cells - 8 hour (AID 1224887). Also: nearly all actives have a fitted effect of over 50% in size. Also: potency is read from the fitted curve at half-maximal effect. The procedure, abridged: as §1
Test [9] is described as follows: A CellTox Green Cytotoxicity Assay to monitor cytotoxicity in HEK293 cells - 16 hour (AID 1224888). Also: nearly all actives have a fitted effect of over 35% in size. The procedure, abridged:
as §2

Test [10] in a line: qHTS RealTime-Glo MT Cell Viability Assay in HepG2 cells - 0 hour (AID 1224889). Also: nearly all actives have a fitted effect of over 50% in size. Also: potency is read from the fitted curve at half-maximal effect. An outline of the steps: as §4

With `NNC(=O)c1cccnc1`, the Potency result in test [1], in [2], in test [3], in test [4], in [5] and in [6] was “inactive” each time. Moreover, the Potency result in test [7], in [8], in [9] and in [10] was “inactive” in each case.

Regarding `C=CCN1CC[C@]23c4c5ccc(O)c4O[C@H]2C(=O)CC[C@@]3(O)[C@H]1C5`, the Potency entry in test [1], in [2], in [3], in test [4], in [5] and in [6] was “inactive” in each case. The Potency result in [7], in [8], in test [9] and in test [10] was “inactive” each time.

With `COC(=O)C(Cl)C(=O)OC`, the Potency entry in test [1], in test [2], in test [3], in test [4], in [5] and in test [6] was “inactive” in each case. The Potency result in [7], in test [8], in test [9] and in test [10] was “inactive” throughout.

Regarding `CN1C(=O)C(O)N=C(c2ccccc2)c2cc(Cl)ccc21` (stereo not drawn), the Potency entry in [1], in test [2], in test [3], in test [4], in test [5] and in [6] was “inactive” throughout. Also, the Potency result in test [8], in test [9] and in test [10] was “inactive” throughout.

Turning to `CC(Cl)Cl`, the Potency entry in test [1], in [2], in test [3], in [4], in [5] and in test [6] was “inactive” each time. In addition, the Potency entry in [7], in test [8], in test [9] and in test [10] was “inactive” throughout.

In the case of `COP(=S)(OC)Oc1ccc([N+](=O)[O-])cc1Cl`, the Potency result in [1], in test [2], in test [3], in test [4], in test [5] and in test [6] was “inactive” in each case. The Potency result in [7], in test [9] and in test [10] was “inactive” each time.

Consider `Cc1ccccc1CCl`, for which the Potency result in [1], in test [2], in test [3], in [4], in test [6] and in test [7] was “inactive” in each case. For the same molecule, the Potency entry in [8], in test [9] and in [10] was “inactive” in each case.

For the molecule `CCCCCC[N+](=O)[O-]`, the Potency result in test [1], in [2], in [3], in test [4], in test [5] and in test [6] was “inactive” in each case. Also, the Potency result in test [7], in test [8], in [9] and in test [10] was “inactive” in each case.

As for `COP(=S)(OC)Oc1cc(Cl)c(I)cc1Cl`, the Potency result in [1], in [2], in test [3], in test [4], in [5] and in test [6] was “inactive” in each case. Also, the Potency result in test [7], in test [8], in [9] and in [10] was “inactive” throughout.

As for `CN(C)c1ccc(N(C)C)cc1`, the Potency entry in [1], in [2], in test [3], in test [4], in [5] and in [6] was “inactive” throughout. Also, the Potency entry in [9] and in test [10] was “inactive” in each case. The Potency in test [8] is 34.8 µM (active).

In the case of `CC(C)=CCOc1c2occc2cc2ccc(=O)oc12`, the Potency result in test [1], in [2], in test [3], in [4], in test [5] and in test [7] was “inactive” throughout. The Potency result in [8], in test [9] and in test [10] was “inactive” each time.

As for `Clc1ccc(C2(Cn3cncn3)CC(Br)CO2)c(Cl)c1` (stereo not drawn), the Potency entry in test [1], in test [2], in [3], in test [5], in test [9] and in test [10] was “inactive” each time. The Potency in test [4] was 34.5 µM (active); in test [7], 27.4 µM (active).

`CCOP(=S)(OCC)Oc1cc(Cl)c(Br)cc1Cl`: the Potency entry in [1], in [2], in test [3], in test [4], in test [5] and in [6] was “inactive” throughout. Besides, the Potency result in test [8], in [9] and in [10] was “inactive” in each case.

`CC(C)(Cl)[N+](=O)[O-]`: the Potency result in [1], in test [2], in test [3], in test [4], in test [5] and in test [6] was “inactive” throughout. The Potency result in [7], in test [8] and in test [9] was “inactive” each time. Besides, in test [10], the Potency was 6.19 µM (active).

As to `O=C(CCl)c1ccc(Cl)cc1Cl`, the Potency entry in test [1], in test [3], in test [8], in test [9] and in [10] was “inactive” throughout. The Potency in [2] is 8.49 µM (active); in [4], 23.9 µM (active); in test [6] it was “inactive and 16.9 µM (active)”; in test [7], 4.77 µM (active).

As to `O=C(NCc1cccnc1)Nc1ccc([N+](=O)[O-])cc1`, the Potency result in [1], in test [2], in [3], in test [4], in test [5] and in test [6] was “inactive” throughout. For the same molecule, the Potency result in test [8], in [9] and in test [10] was “inactive” each time. Further, the Potency in [7] is 49 µM (active).

For the molecule `Nc1nc(=S)[nH][nH]1`, the Potency entry in [1], in [2], in [3], in [4], in [5] and in test [6] was “inactive” each time. Also, the Potency entry in test [7], in test [8], in [9] and in test [10] was “inactive” throughout.

On to `C=CCCl`, for which the Potency result in test [1], in test [2], in test [3], in test [4], in test [5] and in test [6] was “inactive” throughout. Besides, the Potency result in test [7], in test [8], in test [9] and in [10] was “inactive” each time.

For the molecule `[CH3][Sn]([CH3])([Cl])[Cl]`, the Potency entry in [1], in test [2], in test [3], in [4], in test [5] and in test [6] was “inactive” in each case. Besides, the Potency result in test [8], in [9] and in [10] was “inactive” in each case.

Turning to `CCOP(=S)(OCC)SCn1nnc2ccccc2c1=O`, the Potency result in test [1], in test [2], in [3], in test [4], in test [5] and in [9] was “inactive” in each case. Further, the Potency in [7] is 21.9 µM (active); in [8] it was 21.9 µM (active); in test [10], 24.5 µM (active).

As for `C=CC(=O)OCC(C)C`, the Potency entry in test [1], in test [2], in test [3], in [4], in test [5] and in test [6] was “inactive” each time. Further, the Potency entry in [7], in [8], in test [9] and in test [10] was “inactive” throughout.

Consider `COc1c(C(C)(C)C)cc([N+](=O)[O-])c(C)c1[N+](=O)[O-]`, for which the Potency entry in test [1], in [2], in [3], in test [4], in [6] and in test [7] was “inactive” throughout. The Potency entry in [8], in test [9] and in test [10] was “inactive” in each case.

Consider `C=CC(=O)NCNC(=O)C=C`, for which the Potency entry in [1], in test [2], in [3], in test [4], in test [6] and in [7] was “inactive” in each case. For the same molecule, the Potency entry in [8], in test [9] and in test [10] was “inactive” in each case.

As for `CCOC(=O)CBr`, the Potency entry in test [1], in test [2], in test [3], in [4], in test [6] and in test [9] was “inactive” in each case. In test [10], the Potency entry is “inactive”.

For the molecule `COC(=O)c1cncn1C(C)c1ccccc1` (stereo not drawn), the Potency result in [1], in test [2], in test [3], in [4], in test [6] and in [7] was “inactive” throughout. In addition, the Potency entry in [8], in [9] and in [10] was “inactive” in each case.
